Reference: PubChem BioAssay (NCI)
This is part of a sample that, as a whole, favours compounds with a hit. Of some 83,000 tested, about 20% had one in any assay.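 Activity criterion: percent growth below 10, measured after cells in 96-well plates were exposed to a single compound concentration for 48 hours.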 Values without a mark were called inactive. Calls of active or inactive are those of the source.

Assays:
Experiment in all cases: NCI-60 one-dose screen, 48 h (100 = growth as untreated, 0 = no growth, -100 = all killed)
Conditions in all cases: 10 µM unless noted
NCI-H23 lung = test system: NCI-H23 lung
NCI-H226 lung = test system: NCI-H226 lung
NCI-H322M lung = test system: NCI-H322M lung
HOP-62 NSCLC = test system: HOP-62 NSCLC
NCI-H460 lung = test system: NCI-H460 lung
HOP-92 NSCLC = test system: HOP-92 NSCLC
NCI-H522 lung = test system: NCI-H522 lung
A549/ATCC NSCLC = test system: A549/ATCC NSCLC
786-0 renal = test system: 786-0 renal
COLO 205 colon = test system: COLO 205 colon

Structure (SMILES) | growth (NCI-H23 lung) | growth (NCI-H226 lung) | growth (NCI-H322M lung) [%] | growth (HOP-62 NSCLC) | growth (NCI-H460 lung) | growth (HOP-92 NSCLC) | growth (NCI-H522 lung) | growth (A549/ATCC NSCLC) [%] | growth (786-0 renal) | growth (COLO 205 colon)
O=[N+]([O-])CC(c1ccccc1F)c1c[nH]c2ccccc12 (stereo not given) | 82.5% | 81.9% | 96 | 69% | 94.8% | 80.9% | 23.2% | 70 | 87.7% | 80.4%
O=C1Nc2ccccc2/C1=C\c1c(-c2ccccc2)nc2ccccn12 | 8.45% (active) | 57.6% | 70.1 | 41.3% | 24.3% | 66.6% | 22.3% | 47.1 | 58.7% | 31%
COc1ccc(C(=O)c2cc(C)c(OC)c(C)c2)c(OC)c1NC(C)=O | 29.5% | 17.4% | 42.7 | 20.3% | 3.32% (active) | 6.76% (active) | 13.4% | 18.1 | 13.7% | -5.99% (active)
CC(=O)N1c2ccccc2NC2=C(C(=O)NC2(C)C)C1c1ccco1 (stereo not given) | 91.2% | 96.8% | 94.9 | 112% | 98.4% | 67.2% | 75.7% | 96.5 | 93.9% | 77.7%
O=C(/C=C/c1ccc[nH]1)c1ccc(-n2ccc(C(F)(F)F)n2)c(F)c1 | 88.7% | 84% | 85.1 | 103% | 100% | 92.4% | 69.5% | 87.4 | 91.8% | 119%
COc1cc(C2C3=C(COC3=O)N(CCO)c3cc4c(cc32)CCC4)cc(OC)c1OC (stereo not given) | -26.2% (active) | 2.98% (active) | 39.8 | 7.11% (active) | -44.8% (active) | 78.2% | -26.7% (active) | 28.9 | -4.65% (active) | -98.8% (active)
S=c1cc(S)c2cc(Br)ccc2[nH]1 | 81.5% | 83.9% | 91.1 | 85.9% | 99.4% | 88.5% | 68.1% | 89.5 | 104% | 98.8%
COc1ccc(/C=N/NC(=O)c2cnn3c2NC(c2ccccc2)C3)cc1OC (stereo not given) | 73.9% | 94.1% | 75.4 | 60% | 28.3% | 73.2% | 42.8% | 54.2 | 76.2% | 45.7%
O=S(=O)(NCCCNc1nccc(-c2c(-c3cccc(F)c3)nc3sccn23)n1)c1cccc2ccccc12 | 66.2% | 36.8% | 81.6 | 80.7% | 19.8% | 94.6% | 56.3% | 45.6 | 52.9% | 21.5%
CCCOc1ccc(/C=N/Nc2cc(C)nc3ccc(Cl)cc23)cc1 | 75.9% | 88.3% | 62.1 | 75.2% | -37.5% (active) | 69.2% | 86.9% | 36.9 | -86.4% (active) | -80.7% (active)
CC1(C)CC(O)CCCCCCOc2c(CN)cccc2NC(=O)c2nc(cnc2N)-c2ccc(cc2)S1(=O)=O (stereo not given) | 28% | 48.6% | 44.4 | 44.7% | -30.2% (active) | 115% | 12.6% | 27.9 | -15.4% (active) | 22.9%
